Assay results: PubChem BioAssay (NCI)
Compounds without any hit were thinned out: in the full panel of roughly 83,000, 20% have a hit.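 Results are percent growth after 48 hours of single-concentration exposure. 100 means growth as in untreated cells, lower positive values show inhibition; negative values down to -100 show cell death.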 A number with no mark means an inactive call. Active and inactive are the calls of the source. Rule for the calls: active = growth percent below 10; inactive = the rest.

Columns and labels:
Assay in all cases: NCI-60 one-dose screen, 48 h (100 = growth as untreated, 0 = no growth, -100 = all killed)
Details in all cases: 10 µM unless noted
[1] = system: SR leukemia
[2] = system: OVCAR-8 ovarian
[3] = system: OVCAR-5 ovarian
[4] = system: OVCAR-4 ovarian
[5] = system: SK-OV-3 ovarian
[6] = system: IGROV1 ovarian
[7] = system: OVCAR-3 ovarian
[8] = system: HS 578T breast
[9] = system: NCI/ADR-RES ovarian
[10] = system: T-47D breast
[11] = system: BT-549 breast
[12] = system: MDA-MB-435 melanoma
[13] = system: SW-620 colon
[14] = system: HCT-116 colon
[15] = system: HCC-2998 colon
[16] = system: KM12 colon
[17] = system: MCF7 breast

Compound	growth [1]	growth [2]	growth [3]	growth [4]	growth [5]	growth [6]	growth [7]	growth [8]	growth [9]	growth [10]	growth [11]	growth [12]	growth [13]	growth [14]	growth [15]	growth [16]	growth [17]
COc1ccc2sc3c(NCCCN(C)C)nc4ccccc4c3c(=O)c2c1	-39.2% (active)	61.9%	89.8%	-9.97% (active)	74.9%	54.2%	-18.5% (active)	73%	55.7%	93.6%	69.4%	-46.9% (active)	-77.2% (active)	-88.7% (active)	-90.8% (active)	-47.2% (active)	
CCCC1CCC(O)(C(C)(O)C(=O)NC2C(=O)N3NCCCC3C(=O)N(O)C(C)C(=O)N3NCCCC3C(=O)N3NCC(O)CC3C(=O)NC(C)C(=O)OC2C(C)C)OC1CC (configuration not stated)	-87.6% (active)	-71.8% (active)	-98.4% (active)	-81% (active)	-96.3% (active)	-40% (active)	-89.9% (active)	-78.1% (active)	-76.7% (active)	-77.8% (active)	-67.3% (active)	-74.6% (active)	-97.3% (active)	-57.2% (active)	-93.6% (active)	-88.5% (active)	-83% (active)
CCn1cnc2c1c(=O)[nH]c(=O)n2CC1CCC(CNS(=O)(=O)c2ccc(OC3CCOCC3)c(F)c2)CC1 (configuration not stated)	49.6%	60.5%	64.1%	42%	31.9%	62.6%	60.5%	15.9%	95.8%	19.9%	72.7%		65.1%	49.2%	63.9%		26.7%
Cc1cccc2c(=O)c3c(sc12)c(NCc1ccccc1)nc1ccccc13	74.4%	100%	75.6%	87.6%	88.7%	74.3%	106%	98.7%	97.2%	48.4%	101%	109%	95.5%	77%	90.3%	84.5%	
C=C(C)C1CCC2(C)OC2C1 (configuration not stated)	116%	113%	102%	94.6%	116%	89.5%	123%	106%	99.6%	117%	99.3%	98.2%	110%	109%	114%	115%	
NCCOc1ncccc1/C=C1\c2ccccc2-c2ccc(C(F)F)cc21	2.72% (active)	56.4%	69.6%	83.9%	64.3%	32.5%	76.2%	53.4%	57.4%	51.5%	87.3%	82.3%	38.4%	42.1%	24.2%	78.8%	
CC1=C(SCCC(=O)OC(C[Se]C2=C(C)C(=O)c3ccccc3C2=O)C(=O)NC(C)(C)C)C(=O)c2ccccc2C1=O (configuration not stated)	18.7%	-79.4% (active)	-68.9% (active)	-91.5% (active)	-100% (active)	-27.9% (active)	-97.6% (active)	-21.3% (active)	-68.6% (active)	-52.9% (active)	-96.2% (active)	-86.8% (active)	-80% (active)	-70.9% (active)	-82.8% (active)	-94.6% (active)	
Cc1ccc2c(n1)C(=O)C(Cl)=C(Nc1ccccc1C(C)C)C2=O	33.4%	67.5%	85.9%	28.4%	79.7%	63.9%	-3.79% (active)	100%	85.8%	52.7%	74.9%		48.2%	25.1%	113%	88%	21.1%
CCCCn1c(=O)c(-c2cc(-c3ccc(Cl)cc3)nc(-c3ccc(Cl)cc3)c2)cc2cc(C)ccc21	109%	100%	100%	110%	115%	96.4%	112%	99.1%	104%	95.8%	103%	104%	99.6%	99.8%	105%	102%	97.6%
Cc1c(C(=O)NCCN2CCOCC2)cn2ncnc(Oc3ccc(NC(=O)Nc4ccc(Cl)c(C(F)(F)F)c4)cc3)c12	1.03% (active)	33%	53.3%	31.7%	30.6%	39.3%	16%	-23.8% (active)	82.1%	15%	45.6%	18%	0.917% (active)	8.49% (active)	51.1%	19.6%	
N#Cc1cccc(NC(=O)c2cc(-c3ccc(F)cc3F)ccc2O)c1	12.8%	16.8%	36.8%	22.1%	6.59% (active)	29%	1.29% (active)	16%	4.93% (active)	16.1%	5.92% (active)	8.27% (active)	18.8%	7.36% (active)	26.5%	7.89% (active)	3.66% (active)
COc1ccc(C2NC(=O)C(C#N)c3c2sc2c(F)cccc32)c(OC)c1 (configuration not stated)	13.9%	62.3%	98.9%	53.7%	50.8%	52.7%	13.8%	21.4%	16.7%	61.7%	72.1%	-28.7% (active)	32.3%	23.8%	88.3%	32%	
O=c1c2cc(F)ccc2sc2c(NCCCNCCO)nc3ccc(F)cc3c12	-25.8% (active)	58.5%	73.7%	41.5%	80.4%	43.6%	30.4%	61%	66.5%	70.2%	83.9%	-28.4% (active)	-39.7% (active)	-72.8% (active)	1.69% (active)	24.9%	47.9%
O=C(N/N=C/[C@@H](O)[C@H](O)[C@H](O)CO)c1ccc(NC(=O)c2cccnc2)cc1	95.7%	105%	103%	114%	99.1%	109%	112%	104%	112%	96.1%	99%	104%	98.9%	103%	117%	102%	
COc1cc2cc(Oc3ccc(NC(=O)Nc4ccc(Cl)c(C(F)(F)F)c4)cc3)c(C)nc2cc1OCCN1CCOCC1	-1.99% (active)	13.4%	55.6%	31.6%	31%	34.7%	16.5%	72.6%	11.4%	22.6%	48.6%	15.5%	15.1%	10.3%	36.9%	14.9%	4.87% (active)
CCN(CC)CCCNc1nc2ccccc2c2c(=O)c3cc(Cl)ccc3sc12	-15.7% (active)	61.5%	75.5%	45.1%	89.3%	50.7%	40.5%	64.3%	74.1%	61.3%	91.2%	-4.23% (active)	14.3%	20.2%	26.5%	27%	
Cc1[nH]c(C(=O)Nc2ccc(C(=O)N3CCNCC3)cc2OC(C)C)c(Cl)c1Cl	-34.3% (active)	87.1%	90.3%	81.9%	89.3%	69.5%	71.4%	73%	80.5%	64.1%	93%	35.9%	-55.8% (active)	14.5%	-45.9% (active)	50.9%	
CCCCn1c(-c2ccc(-c3nc(-c4ccc(Cl)cc4)no3)cc2)nc(-c2ccccc2)c1-c1ccccc1	6.15% (active)	88.5%	85.4%	82%	88.8%	39.5%	93.9%	95.4%	82.5%	76.3%	101%		88.8%	75.4%	105%	95.2%	79%
